# RmlC RmlD mix: RmlC and RmlD coupled enzyme inhibitors, primary screen, biochemical, 384-well, compound mixtures, retest; RmlC/RmlD coupled enzyme inhibition, 384-well mixture HTS; inhibition, % at 5.5 µM; actives 0.39% (n = 110,000); in the data active = inhibition above about 30%, passing the limit was not always enough; inconclusive = no clear call, values can overlap the other calls
# HIV RNase H inh-1: HIV-1 RT RNase H inhibitors, primary screen, biochemical, fluorescence. actives 1.9% (n = 65,000). RT-RNase H RNA/DNA duplex cleavage. inhibition, % at 10 µM. Gag-Pol polyprotein (Human immunodeficiency virus type 1 group M subtype B (isolate …; in the data active = inhibition above about 50%
# HIV RNase H inh-2: HIV-1 RT RNase H inhibitors, retest, confirmation, biochemical | shares compounds with HIV RNase H inh-1 | Recombinant RT RNase H, fluorescent RNA/DNA duplex cleavage | inhibition, % at 10 µM | actives 39% (n = 1,000); in the data active = inhibition above about 48%; inconclusive = no clear call, values can overlap the other calls
# Starred values were filed as active, the others as inactive; ? = inconclusive; nt = no result shown. Shown is part of a subset that was picked to be rich in hits.
SMILES,RmlC RmlD mix,HIV RNase H inh-1,HIV RNase H inh-2
C=CCn1c(-c2c[nH]c3ccccc23)n[nH]c1=S,2.9,57.3*,16.0
CCCCNC(=O)c1sc(=S)n2c1[nH]c(=O)c1ccccc12,8.1,11.4,nt
COC(=O)c1ccccc1NC(=O)CN1CCN(C23CC4CC(CC(C4)C2)C3)CC1,11.8,-7.0,nt
CCCCn1c(SCC(=O)OCC)nc2c1c(=O)[nH]c(=O)n2C,8.0,67.8*,64.2*
O=C(CSc1nnnn1-c1ccccc1)Nc1nsc(-c2ccc(Cl)cc2)n1,5.5,65.4*,58.2*
COc1ccc(Cl)cc1N1CC(c2nc3ccccc3[nH]2)CC1=O (configuration not stated),8.5,-5.7,nt
CN1CCc2c(sc3c2C(=O)NC(c2cccc(OC(=O)c4cccs4)c2)N3)C1 (configuration not stated),nt,-32.9,nt
O=C(O)c1cc(-c2ccccc2)nc2ccccc12,3.6,-6.6,nt
C=CCNc1cc(C(F)(F)F)nc(-c2ccccn2)n1,4.4,nt,nt
O=C1CC(c2nc3ccccc3[nH]2)CN1c1ccccc1F (configuration not stated),12.7,63.2*,21.2
C[C@H]1CCC[C@@]2(O[C@H](CCO)C[C@@H](O)[C@@H]2O)O1,5.4,nt,nt
CC(C)Cn1c(SCC(=O)NC(=O)Nc2ccc3c(c2)OCCO3)nc2ccccc2c1=O,6.7,91.7*,54.4*
CC(C)Cn1[nH]c2c3c(ccc2c1=O)C(=O)c1ccccc1C3=O,-8.7,nt,nt
C=CCn1c(=N)c(C(=O)NCCCOC)cc2c(=O)n3cc(C)ccc3nc21,nt,-1.9,nt
CCCCC[C@H](O)/C=C/[C@H]1[C@H](O)CC(=O)[C@@H]1CCCCCCC(=O)O,-2.4,nt,nt
c1ccc(-c2ccc(-c3ccccn3)nn2)nc1,nt,83.4*,76.5*
COC(=O)Nc1ccc(=O)n(Cc2c(Cl)cccc2Cl)c1,14.0,nt,nt
O=C(O)C[C@H]1c2ccc(C(F)(F)F)cc2S(=O)(=O)N1C1CCCCC1,1.2,nt,nt
CCCN(CCC)S(=O)(=O)c1ccc(C(=O)Nc2nnc(CSC)o2)cc1,-3.4,19.6,nt
Cn1cnnc1SCC(=O)N1CCC(Cc2ccccc2)CC1,8.4,-4.6,nt
COC(=O)c1ccccc1NC(=O)c1ccc2c(c1)C(=O)N(Cc1ccco1)C2=O,nt,60.9*,94.3*
Nc1c(C(=O)NCc2ccco2)sc2nc(N3CCOCC3)c3c(c12)CCCC3,-48.2,53.7*,3.3
Cc1ccc(NC(=O)COC(=O)C2CC2C)c(S(=O)(=O)N2CCCCC2)c1 (configuration not stated),0.8,1.6,nt
Cc1ccc(S(=O)(=O)N2CCN(CC(=O)NC3CCCc4ccccc43)CC2)cc1C (configuration not stated),-7.5,nt,nt
COc1ccc(-n2nc(C(=O)NCc3ccco3)c3c4ccccc4n(C)c3c2=O)cc1Cl,14.2,71.2*,8.5
SMILES,RmlC RmlD mix,HIV RNase H inh-1,HIV RNase H inh-2
C=C1CCN([C@@H](CC(C)C)C(=O)Nc2nc3ccc(Cl)cc3s2)S(=O)(=O)c2ccccc21,-10.9,nt,nt
Cc1nn(CCC#N)c2c1P(=S)(N1CCCC1)OC(c1ccc(F)cc1)=N2 (configuration not stated),-1.3,91.4*,71.5*
Cc1nc2c(sc3nc4c(cc32)COC(C)(C)C4)c(=O)n1Cc1ccccc1,-1.4,nt,nt
COc1ccc2cc3cc(C(=O)Nc4ccc5c(c4)OCO5)oc3nc2c1,1.9,62.5*,2.3
O=C(O)C1C2C=CC(O2)C1C(=O)Nc1ccc(S(=O)(=O)N2CCc3ccccc32)cc1 (configuration not stated),5.0,-14.1,nt
Cc1cc(C)n(C(=O)CCCCCCCCC(=O)n2nc(C)cc2C)n1,-164.3,nt,nt
c1ccc2c(c1)OCC(c1nnc3sc(-c4ccc5c(c4)OCO5)nn13)O2 (configuration not stated),11.4,84.9*,68.6*
CC(C)C[C@H](NC(=O)c1nc[nH]c1C(=O)N1CCN(C(=O)OC(C)(C)C)CC1)C(=O)OC(C)(C)C,19.8,nt,nt
CC1(C)Cc2[nH]c(=S)c(C#N)cc2CO1,-1.8,69.6*,65.1*
COc1ccc(Cl)cc1S(=O)(=O)N1CCCC1,-7.3,nt,nt
O=C(c1coc(=O)c(Br)c1)N1CCOCC1,14.8,61.5*,47.6
O=C(CCN1C(=O)c2ccccc2C1=O)Nc1ccc(F)cc1,2.3,-5.5,nt
O=C(c1ccco1)N1CCN(C(=O)c2snc3ccc(Cl)cc23)CC1,7.8,86.4*,-3.1
O=C1NC(c2cccs2)Nc2sc3c(c21)CCCC3 (configuration not stated),15.0,93.7*,34.2
O=C1CCCC2=C1C(c1ccccc1O)C1=C(CCCC1=O)O2,-7.2,10.7,nt
O=c1c2c([nH]c3ccc(Br)cc13)CCCC2,-28.5,-1.8,nt
O=C(CC1CCCC1)Nc1ccc2c(c1)CCC2,2.9,nt,nt
CCOC(=O)c1nn(-c2ccc(Cl)cc2)c2nc(-c3ccc(C)cc3)c(C#N)c(=O)n12,10.7,nt,nt
CCN1CCN(c2ncnc3c2cnn3-c2ccc(Cl)cc2)CC1,9.5,-7.3,nt
c1ccc(-c2cn3c(n2)SCC3)cc1,-0.3,nt,nt
N#Cc1c(-c2ccccc2)ccnc1Oc1ccccc1,5.8,nt,nt
O=c1c2ccccc2sn1-c1ccc(S(=O)(=O)N2CCCC2)cc1,34.0,79.4*,27.5
COc1ccc(N2CSC3=C(C#N)C(c4ccc(OC)c(OC)c4)CC(=O)N3C2)c(OC)c1 (configuration not stated),13.3,82.5*,67.3*
CCCN(CCC)S(=O)(=O)c1ccc(C(=O)Nc2nnc(-c3cccc(OC)c3)o2)cc1,nt,68.3*,88.9*
Cc1cccc(Oc2sc(C(=O)c3ccccc3)c(N)c2C#N)c1,2.7,nt,nt
SMILES,RmlC RmlD mix,HIV RNase H inh-1,HIV RNase H inh-2
CCCc1nnc(NC(=O)CN2C(=O)c3ccccc3C2=O)s1,-17.8,nt,nt
COc1ccc(-n2nc(C(=O)NCC(=O)NCc3ccc(F)cc3)c3ccccc3c2=O)c(OC)c1,-12.3,nt,nt
CC(C)Sc1nc2sc3c(c2c2nnc(SCC(=O)NCc4ccco4)n12)CCCC3,-8.5,86.5*,66.9*
CC(C)Cc1cc(C(=O)Nc2sc3c(c2C#N)CCC3)no1,7.5,nt,nt
N#Cc1c(N)sc2c1CCCCCC2,-14.7,-43.4,nt
CC(C)(C)c1csc(NC(=O)Cn2c(=O)oc3ccccc32)n1,9.9,87.6*,21.2
CCSC1=C(C#N)C(c2ccc(OC)c(OC)c2)CC(=O)N1 (configuration not stated),7.3,-7.2,nt
COc1ccc(-c2csc(NCCc3nc4cc(C(=O)NCCCO)ccc4n3Cc3ccc(C)cc3)n2)cc1,1.3,nt,nt
Cc1cc2oc(=O)c3c(c2cc1OC(=O)c1ccco1)CCCC3,-47.7,-8.6,nt
COC(=O)Cc1c(C)c2cc(Cl)c(OC(=O)c3ccco3)cc2oc1=O,nt,-15.6,nt

# Bioassay records: PubChem BioAssay, several laboratories
